TIM10 inh: growth inhibitors of isogenic TIM10 control yeast, primary screen, counter-screen for tim10-1 yeast inhibitor project, luminescence, uHTS | S. cerevisiae TIM10 strain growth, BacTiter-Glo luminescence, 24 h | actives 1.4% (n = 330,000) | inhibition, % at 10 µM;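 active = inhibition of 40% or more at the single tested concentration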;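 also: wild-type TIM10 isogenic control strain grown at permissive 25 °C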
PfHsp90 set2: growth inhibition of PfHsp90-expressing yeast, primary screen, antimalarial PfHsp90 inhibitor project, S. cerevisiae, BacTiter-Glo luminescence, single point, set 2. inhibition, % at 9.4 µM. actives 0.32% (n = 310,000). AID 504621, 2011. BacTiter-Glo ATP, 48 h; yeast lacking PDR1 and PDR3 efflux regulators;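 active = every replicate shows inhibition above about 80%, whatever the replicate mean, limit read from the data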;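 also: 0% = DMSO neutral controls and 100% = 20 µM radicicol positive controls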
tim10-1 inh: growth inhibitors of tim10-1 mutant yeast, primary screen, luminescence, uHTS | AID 463190, 2010 | inhibition, % at 20 µM | actives 2.2% (n = 330,000) | S. cerevisiae tim10-1 ts strain growth, BacTiter-Glo, 24 h;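 active = inhibition of at least 40%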;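 also: mutant grown at 25 °C; 0% = DMSO wells with yeast and 100% = wells holding no yeast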
SKKanGAS inh: S. pyogenes SKKanGAS growth inhibitors in kanamycin, primary screen, streptokinase expression inhibitor project, SKKanGAS strain, BacTiter-Glo luminescence | 6 h | inhibition, % at 7.5 µM | actives 1.3% (n = 300,000) | AID 1662, 2009;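 active = mean replicate score, as percent of positive control median, at least 50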;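 also: strain carries kanamycin resistance gene driven by streptokinase promoter and grows in 40 µg/ml kanamycin; loss of luminescence reflects streptokinase promoter inhibition or plain growth inhibition; 0% = median of DMSO wells and 100% = positive control at its reference dose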
tim23-1 inh: growth inhibitors of tim23-1 mutant yeast, primary screen, luminescence, uHTS; S. cerevisiae tim23-1 growth, BacTiter-Glo luminescence, 24 h; actives 1.3% (n = 330,000); inhibition, % at 20 µM;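 active = growth inhibition of the mutant yeast at or above 50%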;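 also: temperature-sensitive mutant grown at 25 °C; plate controls were DMSO-treated mutant yeast for no effect and medium wells lacking yeast for full effect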
NALP1 yeast inh: NALP1 inflammasome inhibitors in reconstituted yeast, colorimetric, S. cerevisiae, triplicate retest. inhibition, % at 10 µM. actives 0.61% (n = 280,000). S. cerevisiae NALP1/ASC/caspase-1 growth, X-gal OD620, 72 h; in the data active = inhibition mostly above about 24%, no sharp cut-off; inactive = mostly below about 32%
tim10-1 conf: growth inhibitors of tim10-1 mutant yeast, confirmation, single concentration, luminescence, S. cerevisiae | shares compounds with tim10-1 inh | S. cerevisiae tim10-1 ts strain growth, BacTiter-Glo, 24 h | inhibition, % at 20 µM | actives 56% (n = 7,400);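 active = inhibition of yeast growth at or above a set limit in either of two repeat tests at 20 µM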;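 also: tim10-1 mutant grown at permissive 25 °C to find synthetic lethal compounds; 0% = DMSO yeast wells and 100% = medium wells without yeast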
* hit, by the source's call; . = no result shown. In the library only some 4.8% were active in any assay of this set; here they are far more common.

SMILES | TIM10 inh | PfHsp90 set2 | tim10-1 inh | SKKanGAS inh | tim23-1 inh | NALP1 yeast inh | tim10-1 conf
Cc1cc(OC(=O)c2c(Cl)cc(Cl)cc2Cl)nc(C)n1 | 28.4 | . | 26.8 | 7.5 | 31.4 | 19.4 | .
Cc1cccc(NC(=O)CSCc2cc(=O)n3c(C)csc3n2)c1C | 4.0 | -27.9 | -4.2 | -4.2 | 9.2 | 33.7 | .
Cc1cc(Cl)ccc1OCCCC(=O)N1CCOCC1 | 8.0 | . | 42.4* | 5.8 | 19.4 | -8.0 | 28.9
COc1ccccc1NS(=O)(=O)c1ccc2ccccc2c1 | -2.0 | 0.2 | 9.4 | -4.1 | 22.0 | 22.8 | .
COc1cccc(N=Nc2ccc3ccccc3c2O)c1 | 13.3 | -0.1 | 46.0* | 19.4 | 32.3 | 22.6 | 31.0*
Cn1c(NCCCO)nc2c(c1=O)C1(CCCCC1)Cc1ccccc1-2 | 30.3 | 21.2 | 54.1* | . | 49.5 | 10.8 | 38.1*
COc1ccc(OC)c(C2CC(=O)Nc3cc(OC)c(OC)c(OC)c32)c1 (stereo not given) | -8.8 | 13.2 | 16.3 | 1.3 | -0.3 | -4.5 | .
Cc1cc(C)c(NC(=O)C(C)OC(=O)c2cc(Br)c(Br)s2)c(C)c1 (stereo not given) | 1.1 | -14.3 | -1.8 | -7.4 | 2.2 | . | .
CC1CN(C(=O)c2cc([N+](=O)[O-])cc([N+](=O)[O-])c2)CC(C)O1 (stereo not given) | 20.7 | 1.7 | 22.7 | 5.2 | 12.5 | 10.1 | .
CCC1CCCCN1C(=O)CSc1nnc(-c2ccc(Cl)s2)o1 (stereo not given) | 9.0 | -4.9 | 51.5* | -0.7 | 42.3 | -4.5 | 24.5
CCOc1ccccc1CNC(=O)c1ccc(NC(=O)C2=CSCCO2)cc1 | 8.7 | -9.2 | 44.9* | -2.5 | 36.0 | 9.8 | 5.9
CCCCCCCCCCCCC/C=C/[C@@H](O)[C@@H](N)CO | 22.2 | 21.3 | 43.9* | 93.9* | 35.0 | . | 0.9
Cc1cc(C)cc(NC(=O)c2cc(S(=O)(=O)NCc3ccco3)ccc2F)c1 | 38.7 | -14.9 | 46.0* | 0.5 | 41.3 | -6.5 | 40.1*
CC(=O)c1ccc(NC(=S)N2CCC(O)CC2)cc1 | -6.3 | -16.0 | -9.9 | -1.7 | -4.7 | 19.1 | .
COc1ccccc1-c1cc(C(=O)NCc2ccccc2)no1 | 27.4 | 16.9 | 43.6* | -21.6 | 41.0 | -1.2 | 25.6
O=C(c1ccc(-c2cccc(C(F)(F)F)c2)o1)N1CCCCCCC1 | 12.8 | -6.9 | 40.8* | -0.6 | 33.2 | . | 29.6*
CC(C)c1ccc(/C=C/C(=O)NCc2ccc(S(N)(=O)=O)cc2)cc1 | 6.2 | 3.5 | 23.3 | -9.6 | -2.5 | -3.0 | .
CCCc1cc(C(=O)Nc2cccc([N+](=O)[O-])c2)cs1 | 24.9 | 1.9 | 41.3* | -21.5 | 41.5 | 26.9 | 30.9*
CCOc1cc(N2CCOCC2)c(OCC)cc1NC(=O)COC(=O)CCOc1ccc(C)cc1 | 39.2 | -1.0 | 41.1* | -8.6 | 45.1 | . | 28.8*
Cc1ccc(S(N)(=O)=O)c(C)c1-n1cnnn1 | 5.0 | 2.0 | 16.5 | 2.1 | 11.0 | 1.4 | .
Cn1cnc2cc(NCc3cccs3)ccc21 | -10.0 | . | 6.0 | 13.2 | 19.7 | -4.1 | .
CCCN(CC(=O)Nc1ccccc1C)C(=O)CCl | 34.7 | -7.3 | 40.8* | -2.3 | 31.4 | 11.6 | 23.4
CCOC(=O)c1sc(=S)n(Cc2ccccc2)c1N | 15.9 | 0.3 | 41.7* | -7.0 | 21.9 | 7.9 | 40.0*
COc1ccc(C2C3=C(Nc4ncnn42)c2ccccc2CCC3)cc1 (stereo not given) | -10.0 | 21.0 | 17.6 | 2.1 | 19.0 | 0.7 | .
Cc1[nH]nc(-c2ccc(O)cc2O)c1Oc1ccccc1 | -6.4 | -11.5 | -4.2 | -8.0 | 20.3 | 11.0 | .
O=C(NC1CCN(CCc2c[nH]c3ccccc23)CC1)c1ccccc1 | 12.2 | 7.5 | 43.2* | 0.6 | 21.4 | 3.0 | 19.9

Compound activity as filed in PubChem BioAssay.
